Experimental data from PubChem BioAssay (NCI).
About 83,000 compounds went through this panel and 20% of them were active in at least one assay; those are over-represented in the sample as a whole.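 Testing used 96-well plates and a 48-hour single-concentration exposure. Example: -40 means 40% of the starting cells died.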 Calls of active or inactive are those of the source. How the source made its calls: active means growth percent below 10; inactive means the rest.

Tested on: HL-60(TB) leukemia
Assay: NCI-60 one-dose screen, 48 h (100 = growth as untreated, 0 = no growth, -100 = all killed)
Conditions: 10 µM unless noted

Row | Compound | growth
1 | CCc1ccccc1-c1nc(CN[C@@H]2C[C@@H]3C[C@H]([C@H]2C)C3(C)C)c(C)o1 | -35.9% (active)
2 | COc1cc(C2CC(c3cc(OC)c(OC)c(OC)c3)=Nc3c(N)nc(N)nc3N2)ccc1Oc1nc(Nc2ccc(F)cc2)nc(N(C)C)n1 (stereo not given) | 8.45% (active)
3 | CCCCCCCCc1cccc(CC(=O)Nc2ccc(C)cc2C(=O)O)c1 | 33.5% [25 µM] (inactive)
4 | COc1ccc(NC(=O)c2sc3nc(C(C)C)ccc3c2N)cc1 | 66.3% (inactive)
5 | Cn1cc(-c2nc(N)nnc2-c2c[nH]c3ccc(F)cc23)c2cccnc21 | 37.2% (inactive)
6 | O=C(CSc1nc2ccccc2c(=O)n1-c1ccc(Cl)cc1)Nc1ccc(-c2nc3ccc([N+](=O)[O-])cc3[nH]2)cc1 | 85.7% (inactive)
7 | Fc1ccc(F)c(CNc2nc(SCCN3CCOCC3)nc3c2cnn3CC(Cl)c2ccc(Br)cc2)c1 (stereo not given) | -12.3% (active)
8 | CC(=O)c1ccc(Nc2nc(SCCC(C)C)nc(-c3ccc(F)cc3)c2C#N)cc1 | 91.8% (inactive)
9 | Cc1c(C(=O)NNC(=O)c2ccc(Cl)cc2)nnn1-c1ccc(Br)cc1 | 102% (inactive)
10 | O=c1oc2ccc(-c3ccc(F)cc3F)cc2c(=O)n1-c1ccc(F)cc1 | -40.6% (active)
11 | COc1cc(NC(=O)c2cc(-c3ccc(F)cc3F)ccc2O)cc(OC)c1OC | 15.8% (inactive)
12 | O=C1c2ccccc2C(=O)c2c1c(C(=O)c1ccc(Cl)cc1)n1c2ccc2c3ccccc3ccc21 | 109% (inactive)
13 | COc1ccc(S(=O)(=O)Nc2ccc(-c3ccc4c(c3)NC(=O)/C4=C\c3ccc[nH]3)cc2)cc1OC | 76.8% (inactive)
14 | COc1cc(CNC(=O)C[C@H](C)CCC=C(C)C)ccc1OCc1cn(-c2ccc(Cl)cc2Cl)nn1 | 95.5% (inactive)
15 | COc1ccc(N=Nc2c(N)nn3c(-c4cc5cc(Br)ccc5oc4=O)ccnc23)cc1 | 102% (inactive)
16 | O=[N+]([O-])c1cccc(-c2nnc3c(/C=C/c4ccccc4O)nc4ccccc4n23)c1 | 52.5% (inactive)
17 | O=C(CSc1nnc(-c2c[nH]c3ccccc23)n1-c1ccccc1)Nc1ccc(C(=O)/C=C/c2ccccc2Cl)cc1 | 78% (inactive)
18 | Cc1ccc(C(=O)Nc2ccc(-n3ccnc3)c(C(F)(F)F)c2)cc1C#Cc1cnc2cccnn12 | -19.6% (active)
19 | C#CCOc1cc(N(CC)CC)ccc1C(C(=O)NC(C)(C)C)N(C(=O)C1CCc2cc(F)ccc2O1)c1ccccc1F (stereo not given) | -13.5% (active)
20 | Nc1nn2c(-c3cc4cc(Br)ccc4oc3=O)ccnc2c1N=Nc1ccccc1 | 92.7% (inactive)

Row | Compound | growth
21 | COc1ccc(NC2=C(I)C(=O)C(C)=C(C)C2=O)cc1 | -35.7% (active)
22 | COc1ccc(/C=C/c2nc3ccccc3c(=O)n2CC(=O)Nc2ccccc2)cc1 | 94.1% (inactive)
23 | CCN(CC)c1ccc(/C=N/Nc2nc(-c3ccc(Br)cc3)cs2)c(O)c1 | 35.6% (inactive)
24 | CCCCOc1ccc(Nc2nc3ccccc3nc2Nc2ccc(OCCCC)cc2)cc1 | 79.7% (inactive)
25 | COC(=O)c1c(C(=O)OC)c2c3ccccc3c3ccccc3n2c1C(=O)C(F)(F)F | 107% (inactive)
26 | O=c1c2ccccc2nc(COc2ccccc2)n1/N=C/c1ccc(N2CCCC2)cc1 | 101% (inactive)
27 | S=C(Nc1ccccc1)Nc1ccc(OCc2nc3ccc(Cl)cc3[nH]2)cc1 | 85.2% (inactive)
28 | COc1ccc(NC(=O)Cn2c(/C=C/c3ccc(N(C)C)cc3)nc3ccccc3c2=O)cc1 | 82.2% (inactive)
29 | O=c1oc2ccc(-c3ccc(F)cc3F)cc2c(=O)n1-c1ccc(Cl)c(C(F)(F)F)c1 | 1.38% (active)
30 | N#Cc1ccc(-c2nn(-c3ccc(C(=O)O)cc3)cc2CNc2ccc(Oc3ccccc3)cc2)cc1 | 34.4% (inactive)
31 | O=c1[nH]c2ccccc2cc1CSc1nccc(-c2ccc3ccccc3c2)n1 | 50.7% (inactive)
32 | O=C(N/N=C/c1occc1Br)c1[nH]c2ccc(Br)cc2c1-c1ccccc1 | -34.2% (active)
33 | CC(=O)Nc1ccc(-c2cn(-c3cccc(C(=O)Nc4cc(C(F)(F)F)cc(C(F)(F)F)c4)c3)nn2)cn1 | -60.5% (active)
34 | CCN(CC)C(=O)N/C(N)=N/c1nc2ccccc2s1 | 52.1% (inactive)
35 | CCOC(=O)c1ccc(Nc2nc(NN)nc(-c3ccc(OC)cc3)c2C#N)cc1 | 103% (inactive)
36 | O=C1NC2C=CC=CC2/C1=C1/SC(=S)N(C2CC(=O)N(c3ccc(Br)cc3)C2=O)C1=O (stereo not given) | 58.9% (inactive)
37 | O=C(Nc1ccc(-c2ccc3c(c2)NC(=O)/C3=C\c2ccc[nH]2)cc1)Nc1ccc(Cl)c(C(F)(F)F)c1 | 4.76% (active)
38 | COc1cc(/C=C/C(=O)c2ccc(NC(=O)CSc3nnc(-c4c[nH]c5ccccc45)n3-c3ccccc3)cc2)cc(OC)c1OC | 38.6% (inactive)
39 | N/C(=N\c1nc2ccccc2s1)NC(=O)Nc1ccccc1Br | -28.5% (active)
40 | CC1(C)CC[C@]2(C(=O)O)CC[C@]3(C)C(=CCC4[C@@]5(C)C[C@@H](O)[C@@H]6OC(c7cccc(Br)c7)OC[C@@]6(C)C5CC[C@]43C)C2C1 (stereo not given in full) | 7.87% (active)
